Screening results: PubChem, several laboratories
Only some compounds are listed: those with a hit (about 2.2% of all), similar ones and a draw of the others.
VLA-4 inh – inhibition in a human VLA-4 binding assay | VLA-4 expressing cells, ligand binding flow cytometry | inhibition, % (about 7 µM as worked out from the volumes in the protocol) | actives 0.2% (n = 330,000); in the data active = inhibition above about 50%
Target sequence (P13612 whole entry, looked up): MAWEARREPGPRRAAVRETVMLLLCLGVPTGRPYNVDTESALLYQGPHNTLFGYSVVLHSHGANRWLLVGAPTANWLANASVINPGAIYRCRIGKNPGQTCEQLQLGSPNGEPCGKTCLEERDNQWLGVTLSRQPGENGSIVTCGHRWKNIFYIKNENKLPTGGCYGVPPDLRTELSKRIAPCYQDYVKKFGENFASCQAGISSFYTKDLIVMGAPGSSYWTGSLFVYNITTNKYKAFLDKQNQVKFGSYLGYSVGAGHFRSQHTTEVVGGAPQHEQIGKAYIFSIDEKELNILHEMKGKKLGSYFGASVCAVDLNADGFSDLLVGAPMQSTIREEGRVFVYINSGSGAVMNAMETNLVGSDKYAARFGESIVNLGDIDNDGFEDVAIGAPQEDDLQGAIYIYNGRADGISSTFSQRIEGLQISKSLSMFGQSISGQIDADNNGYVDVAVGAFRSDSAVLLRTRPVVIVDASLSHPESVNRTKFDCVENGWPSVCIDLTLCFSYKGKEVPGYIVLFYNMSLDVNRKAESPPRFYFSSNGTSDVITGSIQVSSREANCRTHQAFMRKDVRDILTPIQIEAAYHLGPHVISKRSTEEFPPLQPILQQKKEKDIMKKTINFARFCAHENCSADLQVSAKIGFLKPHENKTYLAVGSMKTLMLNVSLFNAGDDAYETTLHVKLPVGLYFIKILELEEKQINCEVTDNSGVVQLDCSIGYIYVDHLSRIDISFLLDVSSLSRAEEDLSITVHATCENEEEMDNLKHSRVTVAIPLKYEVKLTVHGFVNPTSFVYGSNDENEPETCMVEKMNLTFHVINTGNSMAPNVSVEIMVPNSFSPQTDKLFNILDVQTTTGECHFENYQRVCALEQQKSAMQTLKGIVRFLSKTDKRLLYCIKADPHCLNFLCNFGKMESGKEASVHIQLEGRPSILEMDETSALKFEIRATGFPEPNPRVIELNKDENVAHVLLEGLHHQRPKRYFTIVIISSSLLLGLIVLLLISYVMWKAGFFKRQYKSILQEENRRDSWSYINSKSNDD
AI-2 QS mod – Vibrio harveyi AI-2 quorum sensing modulation | activity change, % at 7.5 µM | Vibrio harveyi JMH597 AI-2 luminescence/OD600 ratio, 9 h; hits give low values; strain lacks LuxN and CqsS sensors; 0 = neutral-control median | actives 0.4% (n = 300,000); in the data active = activity change below about -75%, passing the limit was not always enough; inconclusive = no clear call, values can overlap the other calls;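 note: luminescence divided by OD600 gain over 9 h not by final OD600 alone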
HIF act – HIF pathway transcriptional activation | U2OS HRE-luciferase reporter, luminescence; normalized: DMSO 0%, desferrioxamine 100% | activation, % at 7.5 µM (by protocol) | actives 0.32% (n = 300,000);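 active = mean activation of at least 10% of the iron chelator positive control signal, with at least half of replicates also reaching 10%; inconclusive = mean and replicate majority disagree about reaching 10%; inactive = mean and most replicates under 10%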
CHT PAM – human CHT allosteric activation; Q9GZV3; CHT-expressing cells, membrane potential dye, choline EC20; hits give high values; LV-AA mutant CHT in HEK293 cells; B-score at 10 µM; actives 0.49% (n = 310,000);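 active = initial fluorescence not abnormally high and integrated response B-score, plate-corrected, over 3 SD above library mean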
Platelet DG rel – platelet dense granule release activity; actives 0.22% (n = 300,000); inhibition, %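 (compounds screened at 7.5 µM in platelet-rich plasma)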; human platelet-rich plasma, SFLLRN dense granule ATP release, luminescence;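 active = mean replicate score, as percent of positive control, at or above 50; inconclusive = mean below 50 but at least one replicate at or above 50; inactive = mean and every replicate below 50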
CHT inh – inhibits the human high affinity choline transporter | B-score at 10 µM | CHT-expressing cells, membrane potential dye, choline response; hits give low values | AID 488975 | Q9GZV3 | actives 0.86% (n = 310,000);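 active = B-score over 3 SD under the library average, and starting fluorescence ratio not unusually high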;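 note: choline stimulus applied at its EC90 after an EC20 pre-addition; B-score computed on integrated fluorescence ratio after choline addition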
Numbers without * were called inactive; i = inactive; ? = inconclusive; . = no result given.

SMILES	VLA-4 inh	AI-2 QS mod	HIF act	CHT PAM	Platelet DG rel	CHT inh
CCN(CC)S(=O)(=O)c1ccc2c(c1)nc(CCC(=O)O)n2C	2	11	0	i	60*	i
CN(C)CCN(C(=O)c1ccc2c(c1)OCCO2)c1nc2c(Cl)cccc2s1	17	7	1	i	-7	i
COc1ccc(C(=O)COC(=O)CN2C(=O)C3C4CCC(C4)C3C2=O)cc1 (centres undefined)	4	26	0	i	-8	i
CC1(C)CC(=O)C=C(c2ccc(F)nc2)C1	-1	.	.	.	.	.
CCn1cc(CN(C)C(=O)CSc2nc(-c3ccco3)cc(C(F)(F)F)n2)c(C)n1	5	9	0	i	2	i
CCOCCCN1C(=O)C(=O)N(CC(=O)N2c3ccccc3NC(=O)CC2C)C1=O (centres undefined)	8	.	.	.	.	.
O=C(O)c1ccc2cc(-c3ccccc3)[nH]c2c1	-5	4	20*	i	14	i
O=C(CCc1ccccc1)NNC(=S)NC(=O)c1ccccc1	1	-309*	0	i	6	i
Cc1ccc([C@H]2C(C(=O)O)=CC[C@@H](c3cccs3)N2S(=O)(=O)c2ccc(C)cc2)cc1	14	.	.	.	.	.
N#CCCCN1C(=O)C(=C(C#N)C#N)c2ccccc21	-1	25	0	i	1	i
CCOc1ccccc1C1CC(=O)Nc2cc3c(cc21)OCCO3 (centres undefined)	0	11	0	i	-5	i
CCCCc1cc(=O)oc2cc(C)cc(O)c12	3	42	0	i	-3	i
CCCC(=O)NC(c1ccc(OC)cc1)c1ccc2cccnc2c1O (centres undefined)	15	?	74*	i	-1	i
Cc1cccc(N(C)S(=O)(=O)c2ccc(-c3cnc(C4CC4)o3)cc2)c1	41	27	1	7.3*	-9	i
CC(C)COc1cccc(C(=O)NNC(=O)C2COc3ccccc3O2)c1 (centres undefined)	0	17	26*	i	3	i
COCCNC(=O)c1cc(-c2cccs2)on1	39	24	30*	i	25	i
COC(=O)Nc1ccc(S(=O)(=O)N2CCC(C(=O)NCc3ccc4c(c3)OCO4)CC2)cc1	10	.	.	.	.	.
Cc1cc(=O)[nH]c(SCC(=O)c2ccc(C(C)C)cc2)n1	11	55	0	i	7	i
O=C(O)c1cccnc1Sc1ccccc1	2	-16	0	i	-8	i
CC(=O)C1=C(O)C(=O)N(Cc2ccccc2)C1c1ccc(Br)cc1 (centres undefined)	2	4	-1	i	18	i
CCOC(=O)c1ccc(NC(=O)NNC(=O)CCc2ccc(OC)cc2)cc1	4	21	0	i	2	i
c1ccc(Cc2nnc(-c3ccccc3)o2)cc1	-9	-3	9.7*	i	3	i
COc1cccc(/C=C/C(=O)Nc2ccc3c(c2)OCCO3)c1OC	-5	11	-3	i	-1	i
COc1ccc(CNC(=O)COC(=O)C(CCSC)NC(=O)c2ccco2)cc1OC (centres undefined)	4	.	.	.	.	.
COC(CN(C(=O)CCl)C(C(=O)NC1CCCCC1)c1ccc(Cl)cc1)OC (centres undefined)	14	14	63*	i	8	i
SMILES	VLA-4 inh	AI-2 QS mod	HIF act	CHT PAM	Platelet DG rel	CHT inh
O=C(Nn1cnnc1)c1ccccc1CCc1ccccc1	6	7	0	i	62*	i
C[N+](C)(C)C(Cc1c[nH]c2ccccc12)C(=O)[O-] (centres undefined)	.	9	0	.	-1	.
C(=N\Nc1nc2ccccc2[nH]1)/c1cccc2cccnc12	-12	26	271*	i	12	i
N#CC1=C(Nc2ccccc2)SC=C(c2ccccc2)N=C1N1CCOCC1	.	7	0	.	7	.
CC(C(=O)Nc1ccccc1-c1ccccc1)N(C)Cc1nc2ccccc2c(=O)[nH]1 (centres undefined)	8	27	57*	i	1	i
CCOC(=O)N1CCN(Cc2cc(Cl)c3cccnc3c2O)CC1	1	-78*	6	i	-6	i
COc1ccc(OC)c(NC(=O)CCN2CCN(c3ccccc3F)CC2)c1	-7	19	0	i	1	i
CC[n+]1c(C)sc2sc3ccccc3c21	5	19	0	13*	-7	i
CCc1n[nH]c(=S)n1/N=C/c1ccc(NC(C)=O)cc1	1	13	-1	i	-1	i
O=C(N/N=C(\Cc1ncc[nH]1)c1ccccc1)c1ccccc1	3	26	25*	i	0	i
Cc1ccc(C(=O)NNC(=S)NC(=O)c2ccccc2)cc1	-10	-84*	1	i	18	i
COc1cccc(N2CCN(C(=O)c3ccc(CS(=O)Cc4ccc(C)cc4)o3)CC2)c1 (centres undefined)	8	22	0	i	20	i
Cc1ccc(NC(=O)CN(C)C(=O)C(Sc2ccccc2)c2ccccc2)cc1 (centres undefined)	-10	.	.	.	.	.
CN1CCN(C(=O)/C(=C\c2cccnc2)NC(=O)c2cccc(Br)c2)CC1	-1	6	0	i	1	i
CCOC(=O)c1cnc2c(CC)cccc2c1NCCCN1CCOCC1	12	5	-9	i	0	i
O=C(Nc1ncccc1O)c1ccc2c(c1)OCO2	-1	16	9.7*	i	7	i
Cc1ccc(-c2nc(-c3ccccn3)no2)cc1	16	18	-4	i	52*	i
CCN(CC)CCCNC(=O)C1c2ccccc2C(=O)N(C)C1c1ccc(OC)cc1 (centres undefined)	11	28	795*	i	9	i
O=C(c1cc(-c2cccs2)nc2ccccc12)N1CCN(c2ccccc2)CC1	11	40	2	i	1	i
O=C(Nc1cccc2ncccc12)c1ccc([N+](=O)[O-])o1	8	-109*	1	i	4	i
